Reference: PubChem BioAssay
Activity calls are given as the source filed them. Unless noted, how the calls were made is not given here.

Experiments:
[1] = HepG2 liver cancer cell viability effects, profiling panel, resazurin fluorescence, 24 h, PK04 Diversity Set (AID 1172); conditions: higher = more signal
[2] = basal S. cerevisiae growth modulation, no modifier, primary screen, OD600, strain BY4716, 24 h, basal condition (AID 1173); conditions: OD600, 24 h, higher = more signal, called active from +8 up or from −8 down
[3] = MM1S myeloma cell viability, profiling panel, resazurin fluorescence, basal, 24 h, PK04 Diversity Set (AID 1174); conditions: higher = more signal, called active from +8 up or from −8 down;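 further: MM1S multiple myeloma cell line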
[4] = target: Dihydroorotate dehydrogenase (quinone), mitochondrial (Plasmodium falciparum (isolate 3D7)) (UniProt Q08210); experiment: PfDHODH enzyme inhibitors, primary screen, biochemical, C-terminal His tag, absorbance 600 nm (AID 1175); conditions: DCIP absorbance 600 nm, higher = more signal, called active from +8 up or from −8 down;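 further: recombinant parasite enzyme with a five histidine tag at its C terminus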
[5] = P. aeruginosa biofilm formation inhibitors, primary screen, strain PAO1, LB-PBS medium, absorbance 600 nm (AID 1176); conditions: P. aeruginosa PAO1 growth/biofilm, A600, 12 h; higher = more signal
[6] = S. cerevisiae RM11-1a growth modifiers, primary screen, strain RM11-1a, OD600, basal, 24 h (AID 1177); conditions: OD600, 24 h, higher = more signal, called active from +8 up or from −8 down;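 further: cultures grown under basal conditions with no added stressor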
[7] = E. coli acrAB mutant growth effects, primary screen, E. coli filamentation inducers, strain DRC39, OD650, 24 h (AID 1178); conditions: higher = more signal, called active from +8 up or from −8 down;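 further: growth measured as culture turbidity by optical density at 650 nm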
[8] = E. coli acrAB mutant growth effects, primary screen, E. coli filamentation inducers, strain DRC39, OD650, 48 h (AID 1179);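 further: screen aims at cell division blockers that make cells filament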; conditions: E. coli DRC39 delta-acrAB growth, higher = more signal, called active from +8 up or from −8 down
[9] = RPMI8226 myeloma cell viability, profiling panel, resazurin fluorescence, basal, 24 h, PK04 Diversity Set (AID 1180); conditions: higher = more signal;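 further: RPMI8826 multiple myeloma cell line at 5000 cells per well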
[10] = target: E3 ubiquitin-protein ligase XIAP (Homo sapiens) (UniProt P98170); experiment: XIAP binders, primary screen, biophysical, small-molecule microarray, fluorescence 635 nm (AID 1181); conditions: small-molecule microarray binding, higher = more signal;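 further: score merges 667 nm emission and signal to noise over triplicate slides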
[11] = tested on: XIP peptide (Xip251-270) binding; experiment: small-molecule binders of XIP peptide, primary screen, biochemical, small-molecule microarray, fluorescence 635/667 nm, 0.1 µg/mL protein (AID 1182); conditions: fluorescent protein binding, 635 nm, higher = more signal, called active from +8 up or from −8 down
XIP peptide (Xip251-270) = experiment: small-molecule binders of XIP peptide, primary screen, biochemical, small-molecule microarray, fluorescence 635/667 nm, 0.5 µg/mL protein (AID 1183); conditions: small-molecule microarray binding, fluorescence 635 nm; higher = more signal
[12] = Plasmodium falciparum growth inhibition, primary screen, strain 3D7, DAPI fluorescence, 100 nL (AID 1184);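 further: parasites grown inside human red blood cells in medium with human serum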; conditions: P. falciparum 3D7 growth, 3 d, higher = more signal
[13] = target: Homeobox protein Hox-A13 (Mus musculus) (UniProt Q62424); experiment: inhibitors of HoxA13-DNA binding, primary screen, biochemical, fluorescence polarization, labeled oligonucleotide (AID 1185); conditions: 15 min, higher = more signal, called active from +8 up or from −8 down
[14] = inhibitors of hydroxyurea-induced Chk1 phosphorylation, primary screen, imaging, HeLa, phospho-Chk1 antibody, percent positive cells (AID 1186); conditions: hydroxyurea-induced phospho-Chk1 immunofluorescence imaging, higher = more signal
[15] = inhibitors of hydroxyurea-induced Chk1 phosphorylation, primary screen, imaging, HeLa, phospho-Chk1 nuclear intensity (AID 1187); conditions: hydroxyurea-induced phospho-Chk1 immunofluorescence imaging, higher = more signal

Chain of Dihydroorotate dehydrogenase (quinone), mitochondrial (Plasmodium falciparum (isolate 3D7)) (Q08210 whole entry, looked up): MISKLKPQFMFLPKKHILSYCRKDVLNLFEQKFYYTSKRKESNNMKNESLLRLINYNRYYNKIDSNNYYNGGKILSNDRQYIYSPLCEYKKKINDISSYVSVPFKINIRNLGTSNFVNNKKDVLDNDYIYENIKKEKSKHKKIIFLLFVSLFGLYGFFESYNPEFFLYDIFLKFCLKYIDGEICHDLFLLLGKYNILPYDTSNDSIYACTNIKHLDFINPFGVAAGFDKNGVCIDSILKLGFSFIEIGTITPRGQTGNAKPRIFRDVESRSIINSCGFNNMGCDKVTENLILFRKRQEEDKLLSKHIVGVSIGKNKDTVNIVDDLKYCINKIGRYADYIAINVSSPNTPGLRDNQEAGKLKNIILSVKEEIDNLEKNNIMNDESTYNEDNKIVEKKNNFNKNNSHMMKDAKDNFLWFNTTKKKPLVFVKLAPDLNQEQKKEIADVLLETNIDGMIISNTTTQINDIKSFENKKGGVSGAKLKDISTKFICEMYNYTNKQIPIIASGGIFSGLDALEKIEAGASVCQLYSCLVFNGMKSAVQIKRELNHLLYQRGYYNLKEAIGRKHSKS
Chain of E3 ubiquitin-protein ligase XIAP (Homo sapiens) (P98170 whole entry, looked up): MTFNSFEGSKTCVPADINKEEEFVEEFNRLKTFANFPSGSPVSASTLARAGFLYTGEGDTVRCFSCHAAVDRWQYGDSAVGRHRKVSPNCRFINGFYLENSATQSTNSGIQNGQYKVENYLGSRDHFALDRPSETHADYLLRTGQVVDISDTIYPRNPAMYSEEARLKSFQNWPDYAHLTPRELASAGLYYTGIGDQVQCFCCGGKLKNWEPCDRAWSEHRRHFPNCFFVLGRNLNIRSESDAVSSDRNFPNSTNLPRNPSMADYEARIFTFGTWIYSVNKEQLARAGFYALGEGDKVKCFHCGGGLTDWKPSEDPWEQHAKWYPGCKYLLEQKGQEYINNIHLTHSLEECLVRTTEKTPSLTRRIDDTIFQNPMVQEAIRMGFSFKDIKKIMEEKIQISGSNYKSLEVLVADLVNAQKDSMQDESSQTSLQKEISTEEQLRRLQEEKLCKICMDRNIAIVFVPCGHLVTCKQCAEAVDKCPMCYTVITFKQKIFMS
Chain of Homeobox protein Hox-A13 (Mus musculus) (Q62424 whole entry, looked up): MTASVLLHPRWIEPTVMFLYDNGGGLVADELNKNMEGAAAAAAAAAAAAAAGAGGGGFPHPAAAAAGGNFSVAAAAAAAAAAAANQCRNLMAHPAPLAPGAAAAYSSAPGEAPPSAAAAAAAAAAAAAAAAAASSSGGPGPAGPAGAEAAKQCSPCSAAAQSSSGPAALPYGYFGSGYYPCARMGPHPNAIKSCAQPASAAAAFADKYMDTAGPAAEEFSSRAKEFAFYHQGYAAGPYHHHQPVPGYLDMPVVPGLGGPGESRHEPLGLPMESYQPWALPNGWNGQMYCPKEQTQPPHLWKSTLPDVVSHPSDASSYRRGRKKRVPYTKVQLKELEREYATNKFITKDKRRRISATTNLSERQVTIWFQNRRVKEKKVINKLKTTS

SMILES	z-score [1]	z-score [2]	z-score [3]	composite z-score [4]	z-score [5]	z-score [6]	z-score [7]	z-score [8]	z-score [9]	composite z-score [10]	composite z-score [11]	composite z-score (XIP peptide (Xip251-270))	z-score [12]	z-score [13]	z-score [14]	z-score [15]
CC(C)N1C(=O)C[C@@](C(=O)NCCN2CCOCC2)(c2ccc([N+](=O)[O-])cc2)[C@H]1c1ccc(CO)cc1	1.68	-1.39 (inactive)	0.795 (inactive)	-0.1 (inactive)	-0.838 (inactive)	-0.291 (inactive)	0.0506 (inactive)	0.445 (inactive)	1.23	-0.0747	0.534 (inactive)	0.634	0.289	-2.52 (inactive)	0.159 (inactive)	0.451 (inactive)
CO[C@H]1O[C@H](CO)[C@@H](OC(=O)Nc2ccc3c(c2)OCO3)[C@H](OC(=O)Nc2ccccc2-c2ccccc2)[C@H]1OC(=O)Nc1ccccc1-c1ccccc1	-2.5	2.05 (inactive)	-2.94 (inactive)	0.656 (inactive)	0.553 (inactive)	4.05 (inactive)	0.335 (inactive)	-0.303 (inactive)	-2.63	0.441	0.667 (inactive)	0.873	-1.92	-3.15 (inactive)	0.0165 (inactive)	0.444 (inactive)
C[N+](C)(C)CCCC[C@@H]1NC(=O)[C@@H]2C[C@H](C(=O)NCc3ccc(F)cc3)[C@H](c3ccc(O)cc3)N2C1=O	-0.348	0.628 (inactive)	0.0125 (inactive)	0.0528 (inactive)	0.683 (inactive)	0.506 (inactive)	0.426 (inactive)	0.577 (inactive)	0.276	0.0223	0.744 (inactive)	0.0664	0.269	-0.882 (inactive)	0.0551 (inactive)	0.0892 (inactive)
O=C1NC(=O)C2C1C=CC(C(O)c1ccc([N+](=O)[O-])cc1)N2Nc1ccccn1 (stereo not given)	-0.731	0.579 (inactive)	-0.76 (inactive)	0.622 (inactive)	0.586 (inactive)	0.485 (inactive)	-0.16 (inactive)	-0.372 (inactive)	-0.723	0.103	-0.254 (inactive)	0.726	1.21	-2.37 (inactive)	-0.284 (inactive)	-0.347 (inactive)
O=C(NCC(O)CO)C1N=C(c2ccc(OCCCO)cc2)N(c2ccccc2)O1 (stereo not given)	-0.664	-0.732 (inactive)	-0.783 (inactive)	-0.568 (inactive)	-1.41 (inactive)	-0.406 (inactive)	0.015 (inactive)	-0.003 (inactive)	-1	-0.142	0.654 (inactive)	0.801	-0.284	-2.55 (inactive)	-0.195 (inactive)	-0.257 (inactive)
CCCNC(=O)[C@@]1(Sc2ccc(C)cc2)CC(=O)N(Cc2ccccc2Cl)[C@@H]1c1ccc(CO)cc1I	0.766	-4.16 (inactive)	-3.58 (inactive)	-0.139 (inactive)	0.034 (inactive)	-0.641 (inactive)	0.466 (inactive)	1.01 (inactive)	-1.28	-0.302	0.263 (inactive)	0.157	-0.0495	-2.99 (inactive)	0.242 (inactive)	0.677 (inactive)
O=C1O[C@@H](c2ccccc2)[C@@H](c2ccccc2)N2[C@@H](c3ccc(OCCO)cc3)[C@]3(C(=O)Nc4ccc(C#CC5(O)CCCCCC5)cc43)[C@@H](C(=O)Nc3nc4ccccc4s3)[C@H]12	-0.369	1.28 (inactive)	-0.0769 (inactive)	-0.263 (inactive)	2.29 (inactive)	2.45 (inactive)	-0.27 (inactive)	0.261 (inactive)	0.519	0.147	0.813 (inactive)	0.667	-1.59	1.03 (inactive)	0.234 (inactive)	0.42 (inactive)
O=C(NCc1ccccc1)[C@@H]1c2ccccc2C(=O)N(Cc2ccc(OC(F)(F)F)cc2)[C@H]1c1ccc(CO)cc1	0.299	-0.103 (inactive)	0.61 (inactive)	-0.197 (inactive)	-0.109 (inactive)	-0.486 (inactive)	0.822 (inactive)	0.387 (inactive)	1.5	0.371	-0.304 (inactive)	0.56	-0.655	-2.53 (inactive)	0.0188 (inactive)	0.243 (inactive)
CC(C)[Si](C#CCCc1ccccc1)(O[C@H](c1ccccc1)c1cn(Cc2ccccc2)nn1)C(C)C	1.5	-8.07 (active)	-0.016 (inactive)	-0.262 (inactive)	-0.206 (inactive)	0.129 (inactive)	-0.0409 (inactive)	0.451 (inactive)	-0.052	-0.0117	-0.0657 (inactive)	0.574	-0.374	-1.64 (inactive)	-1.18 (inactive)	-1.16 (inactive)
COc1ccc(C(=O)Nc2ccc(CN3C(=O)[C@@]4(O[C@@H](CCn5cc(CCO)nn5)[C@H]([Si](C)(C)c5ccc(OC)cc5)[C@H]4C)c4ccccc43)cc2)cc1	-3.26	-5.03 (inactive)	-4.02 (inactive)	0.483 (inactive)	0.863 (inactive)	2.47 (inactive)	1.07 (inactive)	-0.101 (inactive)	-3.35	-0.0871	1.04 (inactive)	0.561	-2.71	-3.79 (inactive)	-0.989 (inactive)	-1.13 (inactive)
